PubChem BioAssay (NCATS)
Records with an inconclusive call do not appear. A call without a number means that no potency is given here. Calls of active or inactive are those of the source. The call rests on the fitted dose curve; in most records, active means well fitted inhibition curve with a large enough effect; inconclusive means small, poorly fitted or top-dose-only effect; inactive means flat fitted curve, though single readings scatter.

Test system: DIV14
Assay: qHTS profiling for inhibitors of Plasmodium falciparum proliferation (AID 504749); further: nearly all actives have a fitted effect of over 60% in size
Details: P. falciparum in erythrocytes, SYBR Green DNA, 72 h; series mostly up to 28.7 µM
Summary of the method: (§1)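 Parasite proliferation within erythrocytes, 72 h exposure. Endpoint: SYBR Green I fluorescence after overnight lysis at room temperature. Controls: 0.29 uM artemisinin, DMSO.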
Potency means the concentration at half of the fitted maximal effect.

Row | SMILES | Potency
1 | CCCCC[C@H](O)/C=C/[C@H]1[C@H](O)CC(=O)[C@@H]1C/C=C\CCCC(=O)O | inactive
2 | O=C(CCCN1CCC(C(=O)c2ccc(F)cc2)CC1)c1ccc(F)cc1 | 0.757 µM (active)
3 | C(=C\c1ccncc1)/c1ccccc1 | inactive
4 | O=C1N=C2SCCN2C(=O)C1Cc1ccc(Cl)cc1 (stereo not drawn) | inactive
5 | CCCCCCCCCCCC(=O)N(CCO)CCO | inactive
6 | Cc1nc(NS(=O)(=O)c2ccc(N)cc2)nc(C)c1Br | inactive
7 | O=c1[nH]c(=O)n([C@H]2C[C@H](O)[C@@H](CO)O2)cc1/C=C/Br | inactive
8 | CC12CCC(C[N+](C)(CCC[N+](C)(C)C)C1)C2(C)C (stereo not drawn) | inactive
9 | F[Si-2](F)(F)(F)(F)F | inactive
10 | CN(Cc1ccccc1)Cc1ccccc1 | inactive
11 | O=[n+]1ccn([O-])c2ccccc21 | inactive
12 | OCC(O)CO | inactive
13 | CC(=O)NCCCS(=O)(=O)O | inactive
14 | CCN(CC)CCOc1ccc2nc(N(C)C)sc2c1 | inactive
15 | Cc1cccc(Nc2ncccc2C(=O)O)c1C | inactive
16 | CCCCC(CC)CCC(CC(C)C)OS(=O)(=O)O (stereo not drawn) | inactive

Row | SMILES | Potency
17 | C[C@H](N)C(=O)N[C@@H](C)P(=O)(O)O | inactive
18 | CO/N=C(\C(=O)N[C@@H]1C(=O)N2C(C(=O)[O-])=C(C[n+]3cccc4c3CCC4)CS[C@H]12)c1csc(N)n1 | inactive
19 | Cc1cc(-c2ccc(N=Nc3ccc4c(S(=O)(=O)O)cc(S(=O)(=O)O)c(N)c4c3O)c(C)c2)ccc1N=Nc1ccc2c(S(=O)(=O)O)cc(S(=O)(=O)O)c(N)c2c1O | inactive
20 | CCC(C(=O)NC(N)=O)c1ccccc1 (stereo not drawn) | inactive
21 | Cn1cc(NC(=O)c2cc(NC(=O)c3cc(NC=O)cn3C)cn2C)cc1C(=O)NCCC(=N)N | 3.38 µM (active)
22 | CCc1ncnc2cc(OC)c(OC)cc12 | inactive
23 | Cc1ncc(C[n+]2csc(CCO)c2C)c(N)n1 | inactive
24 | O[C@@H]([C@H](O)[C@H](O)CBr)[C@H](O)CBr | inactive
25 | C[C@@](Cc1ccc(O)c(O)c1)(NN)C(=O)O | inactive
26 | CC(=O)Oc1cc(C(F)(F)F)ccc1C(=O)O | inactive
27 | CCCCC | inactive
28 | O=P(O)(O)CP(=O)(O)O | inactive
29 | CCCCC[C@H](O)/C=C/[C@@H]1[C@H]2C/C(=C/CCCC(=O)O)O[C@H]2C[C@H]1O | inactive
30 | C[Si](C)(C)O[Si](C)(C)C | inactive
31 | Cc1c(C)c2c(c(C)c1OC(=O)CCC(=O)O)CC[C@@](C)(CCC[C@H](C)CCC[C@H](C)CCCC(C)C)O2 | inactive
32 | CCOC(=O)c1c[nH]c2cc(OCC(C)C)c(OCC(C)C)cc2c1=O | 0.151 µM (active)

Test system: DIV17
Assay: as above
Details: P. falciparum in erythrocytes, SYBR Green DNA, 72 h; series mostly up to 28.7 µM
Summary of the method: as §1

Row | SMILES | Potency
33 | CCCCC[C@H](O)/C=C/[C@H]1[C@H](O)CC(=O)[C@@H]1C/C=C\CCCC(=O)O | inactive
34 | O=C(CCCN1CCC(C(=O)c2ccc(F)cc2)CC1)c1ccc(F)cc1 | 4.78 µM (active)
35 | C(=C\c1ccncc1)/c1ccccc1 | inactive
36 | O=C1N=C2SCCN2C(=O)C1Cc1ccc(Cl)cc1 (stereo not drawn) | inactive
37 | CCCCCCCCCCCC(=O)N(CCO)CCO | inactive
38 | Cc1nc(NS(=O)(=O)c2ccc(N)cc2)nc(C)c1Br | inactive
39 | O=c1[nH]c(=O)n([C@H]2C[C@H](O)[C@@H](CO)O2)cc1/C=C/Br | inactive
40 | CC12CCC(C[N+](C)(CCC[N+](C)(C)C)C1)C2(C)C (stereo not drawn) | inactive
41 | Oc1cccc(O)c1O | 9.53 µM (active)
42 | CC(C)NCC(O)COc1ccccc1-n1cccc1 (stereo not drawn) | inactive
43 | F[Si-2](F)(F)(F)(F)F | inactive
44 | CN(Cc1ccccc1)Cc1ccccc1 | inactive
45 | O=[n+]1ccn([O-])c2ccccc21 | inactive
46 | OCC(O)CO | inactive
47 | CC(=O)NCCCS(=O)(=O)O | inactive
48 | CCN(CC)CCOc1ccc2nc(N(C)C)sc2c1 | inactive
49 | Cc1cccc(Nc2ncccc2C(=O)O)c1C | inactive
50 | CCCCC(CC)CCC(CC(C)C)OS(=O)(=O)O (stereo not drawn) | inactive

Row | SMILES | Potency
51 | C[C@H](N)C(=O)N[C@@H](C)P(=O)(O)O | inactive
52 | CC(=O)Nc1ccc(NC(=S)NC(=O)c2ccc(C(C)(C)C)cc2)cc1 | inactive
53 | CO/N=C(\C(=O)N[C@@H]1C(=O)N2C(C(=O)[O-])=C(C[n+]3cccc4c3CCC4)CS[C@H]12)c1csc(N)n1 | inactive
54 | Cc1cc(-c2ccc(N=Nc3ccc4c(S(=O)(=O)O)cc(S(=O)(=O)O)c(N)c4c3O)c(C)c2)ccc1N=Nc1ccc2c(S(=O)(=O)O)cc(S(=O)(=O)O)c(N)c2c1O | inactive
55 | CCC(C(=O)NC(N)=O)c1ccccc1 (stereo not drawn) | inactive
56 | Cn1cc(NC(=O)c2cc(NC(=O)c3cc(NC=O)cn3C)cn2C)cc1C(=O)NCCC(=N)N | 3.79 µM (active)
57 | CCc1ncnc2cc(OC)c(OC)cc12 | inactive
58 | Cc1ncc(C[n+]2csc(CCO)c2C)c(N)n1 | inactive
59 | O[C@@H]([C@H](O)[C@H](O)CBr)[C@H](O)CBr | inactive
60 | O=[N+]([O-])c1c(Cl)cccc1-c1c[nH]cc1Cl | inactive
61 | C[C@@](Cc1ccc(O)c(O)c1)(NN)C(=O)O | inactive
62 | CC(=O)Oc1cc(C(F)(F)F)ccc1C(=O)O | inactive
63 | CCCCC | inactive
64 | O=P(O)(O)CP(=O)(O)O | inactive
65 | CCCCC[C@H](O)/C=C/[C@@H]1[C@H]2C/C(=C/CCCC(=O)O)O[C@H]2C[C@H]1O | inactive
66 | C[Si](C)(C)O[Si](C)(C)C | inactive
67 | Cc1c(C)c2c(c(C)c1OC(=O)CCC(=O)O)CC[C@@](C)(CCC[C@H](C)CCC[C@H](C)CCCC(C)C)O2 | inactive
68 | CCOC(=O)c1c[nH]c2cc(OCC(C)C)c(OCC(C)C)cc2c1=O | 0.338 µM (active)
